The values that follow come from PubChem BioAssay (NCATS).

The structures appear in SMILES notation. Results filed as inconclusive are left out. A number with no mark means an inactive call. The call rests on the fitted dose curve; in most records, active means well fitted curve in the direction sought with a large enough effect; inconclusive means small, poorly fitted or top-dose-only effect, or another doubt; inactive means no such curve, though single readings can be large or run the other way.

A short description of the test: Viability counterscreen for agonist of constitutive androstane receptor (CAR) against the NCATS DSHEA and TCM libraries (AID 1794838).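 Further: cells exposed to compound for 24 h; 0% is about no effect.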 The note with it: HepG2 cell viability counterscreen, CAR agonist assay, co-treated with 0.75 µM CAR antagonist; series mostly up to 40 µM; activity change, negative = cytotoxicity: at the top concentration. A digest of the protocol:
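Cell viability, from CellTiter-Fluor fluorescence (405/540 nm), was scored after a 24 h, 37C exposure of HepG2 cells carrying CYP2B6 reporter and hCAR to test substances in presence of 0.75 uM PK11195.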
A general note: A counterscreen serves to expose hits that act by an unwanted route or on another target.
With `CC(C)=CCC[C@](C)(O[C@@H]1O[C@H](CO[C@@H]2O[C@H](CO)[C@@H](O)[C@H](O)[C@H]2O)[C@@H](O)[C@H](O)[C@H]1O)C1CC[C@]2(C)[C@@H]1[C@H](O)CC1[C@@]3(C)CC[C@H](O[C@@H]4O[C@H](CO)[C@@H](O)[C@H](O)[C@H]4O[C@@H]4O[C@H](CO)[C@@H](O)[C@H](O)[C@H]4O)C(C)(C)[C@@H]3CC[C@]12C` (stereo not given in full), the activity change, negative = cytotoxicity is 3.8% [at 8.32 µM].

In the case of `CC(C)=CCC[C@](C)(O)[C@H]1CC[C@]2(C)[C@@H]1[C@H](O)CC1[C@@]3(C)CC[C@H](O)C(C)(C)[C@@H]3[C@@H](O[C@@H]3O[C@H](CO)[C@@H](O)[C@H](O)[C@H]3O[C@@H]3O[C@H](CO)[C@@H](O)[C@H](O)[C@H]3O)C[C@]12C` (stereo not given in full), the “activity change, negative = cytotoxicity” value is -14% [at 22 µM]. For `C[C@@]12CC[C@@H]3[C@@](CC[C@H]4[C@@]3(C)CCC[C@@]4(C)C(=O)O)(CC1=O)C2` the value was 9.64%; for `CC1CC[C@]2(C(=O)O)CC[C@]3(C(=O)O)C(=CCC4[C@@]5(C)CC[C@H](OC6OC(C)C(O)C(OC7OC(CO)C(O)C(O)C7O)C6O)C(C)(C)C5CC[C@]43C)C2C1C` (stereo not given in full), -13.5% [at 22 µM].

With `CC(C)=CCC(O)/C(C)=C/CO[C@@H]1O[C@H](CO)[C@@H](O)[C@H](O)[C@H]1O` (stereo not given in full), the “activity change, negative = cytotoxicity” value was -10.3%.
